Compound activity (PubChem)
EWS-Fli inh: EWS/Fli transcriptional activity inhibition. A673 NR0B1-luciferase reporter, viability-normalised. inhibition, % at 12.6 µM. 350,000 tested, 0.67% active. AID 651661;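 active = mean inhibition of at least 50% after viability correction, with every replicate also passing that limit; inconclusive = mean reaches 50% but only one of two replicates passes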;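 note: firefly luciferase signal divided by Alamar Blue viability fluorescence both relative to DMSO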
PAX8 inh HTS: PAX8 transcriptional activity inhibition; RMG-I TPO-luciferase reporter, SteadyGlo, 24 h; inhibition, % at 12.6 µM; 360,000 tested, 1.2% active; AID 652154;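 active = mean replicate inhibition at least 60% with every replicate also reaching 60%; inconclusive = only one of the two criteria is met; inactive = mean below 60% and not all replicates reaching 60%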;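 note: luciferase light reporting Pax8 driven TPO promoter activity; plate controls were median of neutral control wells for no effect and mitoxantrone controls for full effect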
LGR2 antag: blocks bursicon-induced cAMP signaling via Drosophila LGR2; HEK293 LGR2, CRE-luciferase, bursicon-stimulated, 4 h; inhibition, % at 9.99 µM; 380,000 tested, 0.35% active; AID 720647;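 active = drop in luminescence signal, shown as inhibition above about 50% in the replicate tests, limit read from the data, passing the limit was not always enough; inconclusive = probably only some replicates passing the limit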;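 note: agonist challenge used bursicon conditioned medium at about half maximal strength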
CFTR F508del cor: correctors of CFTR F508del function in bronchial epithelial cells; CFBE cells, YFP halide quenching; stimulated with forskolin plus potentiator P3; % fluorescence drop versus neutral controls; activity (quench increase), % at 7.58 µM; 350,000 tested, 0.36% active;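 active = mean added fluorescence quench of at least 8% versus neutral control, with both replicates also reaching 8%; inconclusive = only one of the mean or replicate conditions met; inactive = mean below 8% and not both replicates reaching 8%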;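 note: cells transiently co-express mutant CFTR-F508del with the halide-sensitive YFP; corrector assay measuring rescue of mutant channel to the surface after 24 h compound exposure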
Numbers without * were called inactive; ? = inconclusive; . = no result shown; ! = not confirmed by another sample. Most compounds without a hit are left out; they make up all but 1.8% or so of the library.

SMILES	EWS-Fli inh	PAX8 inh HTS	LGR2 antag	CFTR F508del cor
Cc1nc(N)[nH]c(=O)c1CCCNS(=O)(=O)c1ccc([N+](=O)[O-])cc1	-5	-6	-10	8.1*
CCCCC/C=C\C/C=C\C/C=C\CCCCC(=O)O	4	5	.	9.0*
CCC(=O)N1CCCCN2[C@H](C1)[C@@H](c1ccc(-c3cccnc3)cc1)[C@@H]2CO	-5	-46	9	1
CNC(=O)C1CC(=O)N(c2ccc(OCC(=O)Nc3ccccc3)cc2)C1 (configuration not stated)	1	-11	4	10*
CC(C)[C@H](CO)Nc1nc(NCc2ccc(S(N)(=O)=O)cc2)c2ncn(C(C)C)c2n1	12	69*	53*	2
C[C@@H]1CN([C@H](C)CO)C(=O)c2cc(NC(=O)Nc3ccc(C(F)(F)F)cc3)ccc2O[C@@H](C)CCCCO[C@H]1CN(C)S(C)(=O)=O	2	73*	-8	-4
CCCCNC(=O)C1C(c2ccccc2)=Nc2ccccc2N1C(=O)c1ccc(C(F)(F)F)cc1 (configuration not stated)	16	0	16	1
C[C@H](CO)N1C[C@H](C)[C@@H](CN(C)S(=O)(=O)c2ccc(F)cc2)Oc2ccc(NC(=O)Nc3ccc(C(F)(F)F)cc3)cc2C1=O	6	75*!	13	3
N#C[C@H]1[C@@H](c2ccc(C#Cc3ccccc3F)cc2)[C@H](CO)N1C(=O)C1CCCC1	32	.	5	0
O=C1NC2C3CC(c4ccccc43)C12 (configuration not stated)	0	-7	-4	-3
COc1ccc(S(=O)(=O)N2CCCCN3[C@@H](CO)[C@H](c4ccc(C#CC(C)C)cc4)[C@@H]3C2)cc1	27	74*	10	0
C[C@H](CO)N1C[C@H](C)[C@@H](CN(C)Cc2ccc(C(=O)Nc3ccccc3N)cc2)Oc2ccc(NC(=O)Nc3ccc(F)cc3)cc2C1=O	6	.	4	-1
CC(=O)N(C)C[C@@H]1Oc2cc(C#CCC3CCCC3)ccc2S(=O)(=O)N([C@H](C)CO)C[C@@H]1C	8	.	-8	2
C/C=C/c1cnc2c(c1)C(=O)N([C@H](C)CO)C[C@H](C)[C@H](CN(C)Cc1ccccc1)O2	0	.	-12	-4
CCOc1ccc(/C=C2\SC(=S)N(CCC(=O)O)C2=O)cc1	73*	-6	-37	1
CC(C)CC1Nc2ncnc(N3CCN(c4ccccn4)CC3)c2N(Cc2ccc(Cl)cc2)C1=O (configuration not stated)	4	0	25	1
C[C@@H]1CN([C@@H](C)CO)C(=O)c2ccccc2-c2ccccc2CO[C@H]1CN(C)Cc1ccccc1C(F)(F)F	23	79*	14	0
C[C@@H]1CN([C@@H](C)CO)C(=O)c2cc(NC(=O)Nc3ccccc3)ccc2O[C@@H](C)CCCCO[C@@H]1CN(C)Cc1ccc(C(F)(F)F)cc1	4	74*	6	-10
COc1cc(C(C)=O)ccc1OCC(=O)OCC(=O)c1cc(C)n(CC2CCCO2)c1C (configuration not stated)	-12	5	-14	0
COc1cccc(Nc2nc(-c3ccccc3)nc3ccccc23)c1	-3	-3	13	1
C[C@@H]1CN([C@@H](C)CO)C(=O)c2cc(NC(=O)Nc3cccc4ccccc34)ccc2O[C@@H](C)CCCCO[C@@H]1CN(C)CC1CCCCC1	82*	9	-10	-1
NC(=O)[C@@H]1CC2(CC(c3cccc(NC(=O)CC(c4ccccc4)c4ccccc4)c3)=NO2)CN1C(=O)COc1ccc(Cl)cc1 (some centres not stated)	4	77*	15	0
Cc1cccc(C)c1NC(=O)N1C(C(=O)O)CSC1C(=O)O (configuration not stated)	.	2	.	.
O=C(COC(=O)Cc1cccs1)Nc1ccccc1Cl	-2	1	1	-2
Oc1ccc2ccccc2c1CN1CC2CCC(CC2)C1	12	84*	.	-2
COC(C(=O)C(O)C(C)O)C1Cc2cc3cc(OC4CC(OC5CC(O)C(O)C(C)O5)C(O)C(C)O4)c(C)c(O)c3c(O)c2C(=O)C1OC1CC(OC2CC(OC3CC(O)C(OC)C(C)O3)C(O)C(C)O2)C(O)C(C)O1 (configuration not stated)	14	100*	5	13*
O=C(NCC[C@H]1CC[C@H](NS(=O)(=O)c2cccc(F)c2)[C@@H](CO)O1)C1CCCC1	-3	0	3	-4
Oc1ccc(F)c2cccnc12	8	94*	-4	-3
